Experimental findings from article PMC7862700, “An all-to-all approach to the identification of sequence-specific readers for epigenetic DNA modifications on cytosine” are described below.

Holding throughout (assay): DAPPL (digital affinity profiling via proximity ligation, sequencing); 10 mM Tris-HCl pH 7.5, 50 mM NaCl, 1 mM DTT, 4% glycerol, room temperature, 30 min; GST-TFs on glutathione beads, 16-mer random dsDNA library, 0.1% formaldehyde crosslink after washing; high values mean tight binding
One test has as its target T1, FLI1 (Homo sapiens, UniProt Q01543 1-452).
T1 sequence: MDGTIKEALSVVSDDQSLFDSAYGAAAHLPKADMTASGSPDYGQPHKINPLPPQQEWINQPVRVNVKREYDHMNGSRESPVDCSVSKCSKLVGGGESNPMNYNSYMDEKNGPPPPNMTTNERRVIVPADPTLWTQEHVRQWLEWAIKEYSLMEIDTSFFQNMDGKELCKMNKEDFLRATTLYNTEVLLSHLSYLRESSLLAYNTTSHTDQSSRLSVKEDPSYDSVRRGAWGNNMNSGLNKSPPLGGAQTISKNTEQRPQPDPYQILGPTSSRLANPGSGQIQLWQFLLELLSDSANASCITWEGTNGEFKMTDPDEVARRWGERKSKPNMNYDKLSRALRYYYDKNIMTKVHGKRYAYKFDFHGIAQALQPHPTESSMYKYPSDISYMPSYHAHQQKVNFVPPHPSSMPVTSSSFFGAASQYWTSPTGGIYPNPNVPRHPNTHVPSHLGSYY
As to conditions: protein: recombinant; tags: N-terminal GST; dsDNA, one strand shown. The method, boiled down:
(§1)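 Pools were built from human transcription factors expressed in yeast as GST fusions, captured on glutathione beads and DNA-barcoded, along with a tag-only sample. Incubation with 200 nmole of a 16-mer random double-stranded DNA library lasted 30 min at room temperature in Tris/NaCl/DTT/glycerol buffer, and was followed by washing, 0.1% formaldehyde crosslinking, proximity ligation, PCR amplification and Illumina NextSeq500 sequencing. Binding signal is the quotient of each hexamer's read frequency for a factor and its frequency for the tag-only sample.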

The target in another test is T2, ELK1 (Homo sapiens, UniProt P19419 1-428).
T2 sequence: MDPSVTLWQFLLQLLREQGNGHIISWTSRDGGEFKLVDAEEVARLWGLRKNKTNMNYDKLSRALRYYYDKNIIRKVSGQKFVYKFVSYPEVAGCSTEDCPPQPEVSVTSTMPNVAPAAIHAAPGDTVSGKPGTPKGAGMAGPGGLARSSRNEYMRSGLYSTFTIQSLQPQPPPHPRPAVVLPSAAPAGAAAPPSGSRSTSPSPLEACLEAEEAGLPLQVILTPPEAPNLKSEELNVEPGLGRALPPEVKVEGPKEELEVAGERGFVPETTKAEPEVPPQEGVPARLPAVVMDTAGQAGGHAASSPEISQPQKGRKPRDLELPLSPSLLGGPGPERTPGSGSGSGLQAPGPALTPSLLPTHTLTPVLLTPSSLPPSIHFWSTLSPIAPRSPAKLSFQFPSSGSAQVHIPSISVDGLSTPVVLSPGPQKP
As to conditions: protein: recombinant; tags: N-terminal GST; dsDNA, one strand shown. The method, boiled down: as §1

Another test has as its target T3, GABPA (Homo sapiens, UniProt Q06546 1-454).
T3 sequence: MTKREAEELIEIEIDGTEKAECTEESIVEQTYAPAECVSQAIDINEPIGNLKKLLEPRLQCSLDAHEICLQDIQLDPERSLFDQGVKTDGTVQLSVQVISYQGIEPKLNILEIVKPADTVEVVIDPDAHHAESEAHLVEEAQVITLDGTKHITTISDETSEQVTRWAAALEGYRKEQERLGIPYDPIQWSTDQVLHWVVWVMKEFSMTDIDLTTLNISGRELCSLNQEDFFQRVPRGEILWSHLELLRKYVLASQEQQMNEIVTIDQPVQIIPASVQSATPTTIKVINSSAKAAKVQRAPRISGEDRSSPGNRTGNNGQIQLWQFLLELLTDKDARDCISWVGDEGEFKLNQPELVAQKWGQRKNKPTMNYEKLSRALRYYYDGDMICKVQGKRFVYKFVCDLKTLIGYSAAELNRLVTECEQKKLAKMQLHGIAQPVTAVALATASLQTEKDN
The settings on record: protein: recombinant; tags: N-terminal GST; dsDNA, one strand shown. An outline of the steps:
as §1

For the next test, the target named is T4, ERG (Homo sapiens, UniProt P11308 1-479).
T4 sequence: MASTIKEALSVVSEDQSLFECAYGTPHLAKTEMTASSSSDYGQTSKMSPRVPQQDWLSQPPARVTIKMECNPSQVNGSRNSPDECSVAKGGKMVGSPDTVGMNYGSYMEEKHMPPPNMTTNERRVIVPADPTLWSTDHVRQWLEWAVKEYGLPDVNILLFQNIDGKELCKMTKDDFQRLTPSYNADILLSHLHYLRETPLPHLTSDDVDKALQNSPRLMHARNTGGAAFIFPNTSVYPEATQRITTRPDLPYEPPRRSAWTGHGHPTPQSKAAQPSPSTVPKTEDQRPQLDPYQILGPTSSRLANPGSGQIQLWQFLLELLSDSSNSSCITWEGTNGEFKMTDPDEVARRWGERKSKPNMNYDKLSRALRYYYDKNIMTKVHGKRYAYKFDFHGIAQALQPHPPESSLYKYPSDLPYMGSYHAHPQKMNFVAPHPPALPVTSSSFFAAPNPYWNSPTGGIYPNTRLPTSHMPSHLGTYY
As to conditions: protein: recombinant; tags: N-terminal GST; dsDNA, one strand shown. The method, boiled down:
as §1

Another test addresses ELF1 (Homo sapiens, UniProt P32519 1-619). The settings on record: protein: recombinant; tags: N-terminal GST; dsDNA, one strand shown. An outline of the steps: as §1
Another test has as its target T5, EHF (Homo sapiens, UniProt Q9NZC4 1-300).
T5 sequence: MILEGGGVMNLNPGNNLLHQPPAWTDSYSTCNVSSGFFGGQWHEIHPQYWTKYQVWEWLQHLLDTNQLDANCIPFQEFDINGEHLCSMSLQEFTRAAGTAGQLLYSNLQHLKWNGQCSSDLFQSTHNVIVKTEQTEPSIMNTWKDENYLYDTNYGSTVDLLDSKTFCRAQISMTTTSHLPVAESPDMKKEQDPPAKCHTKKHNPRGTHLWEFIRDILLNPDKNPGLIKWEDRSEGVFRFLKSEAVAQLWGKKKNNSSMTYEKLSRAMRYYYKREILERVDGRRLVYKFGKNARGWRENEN
The settings on record: protein: recombinant; tags: N-terminal GST; dsDNA, one strand shown. An outline of the steps:
as §1

In another test the target is SPI1 (Homo sapiens, UniProt P17947 1-270). As to conditions: protein: recombinant; tags: N-terminal GST; dsDNA, one strand shown. An outline of the steps:
as §1

For another test, the target named is SPIB (Homo sapiens, UniProt Q01892 1-262). As to conditions: protein: recombinant; tags: N-terminal GST; dsDNA, one strand shown. An outline of the steps:
as §1

The target in another test is T6, ELK3 (Homo sapiens, UniProt P41970 1-407).
T6 sequence: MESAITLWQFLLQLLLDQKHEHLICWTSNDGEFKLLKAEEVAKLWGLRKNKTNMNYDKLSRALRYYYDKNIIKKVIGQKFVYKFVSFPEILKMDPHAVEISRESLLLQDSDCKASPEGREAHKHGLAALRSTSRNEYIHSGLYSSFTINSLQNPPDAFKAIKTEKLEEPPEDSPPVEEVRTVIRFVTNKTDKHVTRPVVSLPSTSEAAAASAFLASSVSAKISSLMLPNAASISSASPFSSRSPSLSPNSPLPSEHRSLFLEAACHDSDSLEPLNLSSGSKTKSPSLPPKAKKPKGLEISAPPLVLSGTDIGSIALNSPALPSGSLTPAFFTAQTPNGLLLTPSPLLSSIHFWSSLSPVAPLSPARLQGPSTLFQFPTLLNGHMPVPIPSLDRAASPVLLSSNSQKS
The settings on record: protein: recombinant; tags: N-terminal GST; dsDNA, one strand shown. An outline of the steps: as §1

In another test the target is T7, FEV (Homo sapiens, UniProt Q99581 1-238).
T7 sequence: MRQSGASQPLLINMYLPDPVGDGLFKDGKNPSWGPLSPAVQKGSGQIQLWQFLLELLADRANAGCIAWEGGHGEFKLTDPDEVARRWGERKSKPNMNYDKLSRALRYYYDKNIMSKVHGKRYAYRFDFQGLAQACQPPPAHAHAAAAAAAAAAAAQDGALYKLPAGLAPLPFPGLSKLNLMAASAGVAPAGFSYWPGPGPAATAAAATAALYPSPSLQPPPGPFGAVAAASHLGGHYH
As to conditions: protein: recombinant; tags: N-terminal GST; dsDNA, one strand shown. The method, boiled down:
as §1

The next test deals with ETV5 (Homo sapiens, UniProt P41161 1-510). As to conditions: protein: recombinant; tags: N-terminal GST; dsDNA, one strand shown. The method, boiled down:
as §1

In a further test the target is HSF1 (Homo sapiens, UniProt Q00613 1-529). As to conditions: protein: recombinant; tags: N-terminal GST; chain copies: 3; dsDNA, one strand shown. An outline of the steps: as §1
The target in another test is T8, SPIC (Homo sapiens, UniProt Q8N5J4 1-248).
T8 sequence: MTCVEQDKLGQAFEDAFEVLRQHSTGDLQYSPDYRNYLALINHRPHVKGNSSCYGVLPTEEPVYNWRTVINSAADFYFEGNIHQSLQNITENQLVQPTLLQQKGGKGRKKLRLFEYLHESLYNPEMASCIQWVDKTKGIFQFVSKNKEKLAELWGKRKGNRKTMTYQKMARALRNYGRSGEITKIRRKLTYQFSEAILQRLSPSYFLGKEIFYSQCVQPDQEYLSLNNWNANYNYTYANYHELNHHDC
As to conditions: protein: recombinant; tags: N-terminal GST; dsDNA, one strand shown. An outline of the steps: as §1

The target of the next test is ELF4 (Homo sapiens, UniProt Q99607 1-663). The settings on record: protein: recombinant; tags: N-terminal GST; dsDNA, one strand shown. The method, boiled down: as §1
The target in the next test is T9, ELK4 (Homo sapiens, UniProt P28324-2 1-405).
T9 sequence: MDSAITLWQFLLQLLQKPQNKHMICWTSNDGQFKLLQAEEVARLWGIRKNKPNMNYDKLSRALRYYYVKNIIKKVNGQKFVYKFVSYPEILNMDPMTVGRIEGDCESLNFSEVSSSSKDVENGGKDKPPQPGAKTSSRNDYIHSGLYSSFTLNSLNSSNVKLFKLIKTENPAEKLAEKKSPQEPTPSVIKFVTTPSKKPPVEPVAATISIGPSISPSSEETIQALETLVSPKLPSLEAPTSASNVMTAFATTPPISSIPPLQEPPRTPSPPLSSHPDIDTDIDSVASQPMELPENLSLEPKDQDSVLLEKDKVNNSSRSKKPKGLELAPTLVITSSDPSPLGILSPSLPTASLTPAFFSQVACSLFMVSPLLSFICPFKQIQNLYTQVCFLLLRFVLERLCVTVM
As to conditions: protein: recombinant; tags: N-terminal GST; dsDNA, one strand shown. An outline of the steps:
as §1

The target in another test is T10, ETV2 (Homo sapiens, UniProt O00321 1-342).
T10 sequence: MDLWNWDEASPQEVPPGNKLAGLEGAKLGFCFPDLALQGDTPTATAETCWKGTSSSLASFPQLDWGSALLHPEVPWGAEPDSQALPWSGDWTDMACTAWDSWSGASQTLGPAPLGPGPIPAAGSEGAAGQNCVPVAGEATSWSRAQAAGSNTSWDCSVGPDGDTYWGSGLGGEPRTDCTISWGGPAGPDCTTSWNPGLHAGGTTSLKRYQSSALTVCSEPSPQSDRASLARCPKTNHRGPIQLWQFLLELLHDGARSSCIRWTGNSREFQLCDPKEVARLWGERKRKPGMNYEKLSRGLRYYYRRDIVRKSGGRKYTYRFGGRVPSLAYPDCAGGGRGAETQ
The settings on record: protein: recombinant; tags: N-terminal GST; dsDNA, one strand shown. The method, boiled down: as §1

In a further test the target is T11, ELF3 (Homo sapiens, UniProt P78545 1-371).
T11 sequence: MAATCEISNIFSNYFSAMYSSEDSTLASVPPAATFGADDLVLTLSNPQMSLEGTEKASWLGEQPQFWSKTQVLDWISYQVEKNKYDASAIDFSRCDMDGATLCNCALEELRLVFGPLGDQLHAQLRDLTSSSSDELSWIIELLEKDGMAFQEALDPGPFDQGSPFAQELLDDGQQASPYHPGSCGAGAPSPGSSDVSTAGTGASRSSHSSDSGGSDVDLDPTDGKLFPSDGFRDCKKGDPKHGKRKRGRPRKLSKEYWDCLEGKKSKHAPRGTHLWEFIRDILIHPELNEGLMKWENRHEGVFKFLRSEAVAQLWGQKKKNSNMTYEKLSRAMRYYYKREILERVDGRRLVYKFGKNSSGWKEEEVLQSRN
As to conditions: protein: recombinant; tags: N-terminal GST; dsDNA, one strand shown. The method, boiled down: as §1

In another test the target is CRX (Homo sapiens, UniProt O43186 1-299). As to conditions: protein: recombinant; tags: N-terminal GST; dsDNA, one strand shown. The method, boiled down:
as §1

For another test, the target named is ETV1 (Homo sapiens, UniProt P50549 1-477). The settings on record: protein: recombinant; tags: N-terminal GST; dsDNA, one strand shown. The method, boiled down:
as §1

Sequence of SPIB (Q01892 whole entry): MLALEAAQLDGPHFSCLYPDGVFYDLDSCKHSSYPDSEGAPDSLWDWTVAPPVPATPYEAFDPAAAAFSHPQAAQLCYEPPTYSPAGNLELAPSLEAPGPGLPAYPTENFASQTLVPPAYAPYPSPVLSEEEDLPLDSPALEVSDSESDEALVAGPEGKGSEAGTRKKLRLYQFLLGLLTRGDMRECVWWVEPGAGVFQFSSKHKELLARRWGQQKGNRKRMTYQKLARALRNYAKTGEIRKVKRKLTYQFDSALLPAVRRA
Sequence of CRX (O43186 whole entry): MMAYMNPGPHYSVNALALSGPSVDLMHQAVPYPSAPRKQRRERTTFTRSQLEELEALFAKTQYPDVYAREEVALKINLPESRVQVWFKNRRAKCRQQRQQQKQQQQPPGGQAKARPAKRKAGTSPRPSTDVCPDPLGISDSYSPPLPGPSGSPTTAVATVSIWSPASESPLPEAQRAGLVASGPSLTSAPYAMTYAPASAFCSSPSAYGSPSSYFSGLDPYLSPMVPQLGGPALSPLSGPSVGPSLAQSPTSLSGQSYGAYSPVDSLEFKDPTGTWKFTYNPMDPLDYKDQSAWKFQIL
Sequence of ELF4 (Q99607 whole entry): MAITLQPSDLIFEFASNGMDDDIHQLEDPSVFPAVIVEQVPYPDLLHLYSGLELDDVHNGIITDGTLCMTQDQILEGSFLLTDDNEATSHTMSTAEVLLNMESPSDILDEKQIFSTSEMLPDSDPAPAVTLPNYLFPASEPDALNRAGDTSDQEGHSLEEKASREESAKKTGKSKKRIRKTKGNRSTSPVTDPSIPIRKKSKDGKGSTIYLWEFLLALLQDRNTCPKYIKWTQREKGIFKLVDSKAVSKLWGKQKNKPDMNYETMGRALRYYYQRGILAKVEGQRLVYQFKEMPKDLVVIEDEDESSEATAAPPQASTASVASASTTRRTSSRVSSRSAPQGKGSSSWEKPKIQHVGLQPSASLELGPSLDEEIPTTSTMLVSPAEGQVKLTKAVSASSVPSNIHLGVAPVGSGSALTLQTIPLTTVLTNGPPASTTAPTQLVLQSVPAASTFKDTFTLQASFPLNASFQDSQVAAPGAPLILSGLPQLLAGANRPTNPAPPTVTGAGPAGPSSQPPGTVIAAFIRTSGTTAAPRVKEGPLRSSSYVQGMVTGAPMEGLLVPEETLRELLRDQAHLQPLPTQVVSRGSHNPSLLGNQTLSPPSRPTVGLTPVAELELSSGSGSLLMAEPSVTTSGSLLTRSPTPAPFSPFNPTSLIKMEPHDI
Sequence of ETV1 (P50549 whole entry): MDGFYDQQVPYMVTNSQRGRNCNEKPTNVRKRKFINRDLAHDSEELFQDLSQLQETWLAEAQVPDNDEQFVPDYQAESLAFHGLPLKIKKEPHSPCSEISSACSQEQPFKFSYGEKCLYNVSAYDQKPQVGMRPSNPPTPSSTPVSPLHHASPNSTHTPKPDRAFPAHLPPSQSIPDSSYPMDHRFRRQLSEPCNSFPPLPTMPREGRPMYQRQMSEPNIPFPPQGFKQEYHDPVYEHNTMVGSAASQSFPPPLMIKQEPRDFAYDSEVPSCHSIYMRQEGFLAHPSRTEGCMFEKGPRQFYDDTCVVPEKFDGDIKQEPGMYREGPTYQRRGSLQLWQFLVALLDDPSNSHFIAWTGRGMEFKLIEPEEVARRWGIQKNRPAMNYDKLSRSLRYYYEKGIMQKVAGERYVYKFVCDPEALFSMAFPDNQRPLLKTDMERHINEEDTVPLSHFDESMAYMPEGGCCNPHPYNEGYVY
Sequence of HSF1 (Q00613 whole entry): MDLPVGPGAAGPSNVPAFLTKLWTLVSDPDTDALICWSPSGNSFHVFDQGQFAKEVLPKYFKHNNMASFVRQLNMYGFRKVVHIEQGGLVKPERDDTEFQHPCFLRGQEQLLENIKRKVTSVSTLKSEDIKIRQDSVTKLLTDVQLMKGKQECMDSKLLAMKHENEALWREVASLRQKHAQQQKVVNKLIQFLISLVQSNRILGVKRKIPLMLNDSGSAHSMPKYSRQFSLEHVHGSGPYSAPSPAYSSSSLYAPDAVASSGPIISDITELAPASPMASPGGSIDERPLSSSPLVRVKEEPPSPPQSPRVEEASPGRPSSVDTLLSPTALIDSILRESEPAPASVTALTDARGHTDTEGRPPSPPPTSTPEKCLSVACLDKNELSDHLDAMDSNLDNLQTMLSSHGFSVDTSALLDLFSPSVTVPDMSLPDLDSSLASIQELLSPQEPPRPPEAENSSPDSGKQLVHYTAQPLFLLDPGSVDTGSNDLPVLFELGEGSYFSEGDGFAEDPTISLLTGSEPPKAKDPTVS
Sequence of ELF1 (P32519 whole entry): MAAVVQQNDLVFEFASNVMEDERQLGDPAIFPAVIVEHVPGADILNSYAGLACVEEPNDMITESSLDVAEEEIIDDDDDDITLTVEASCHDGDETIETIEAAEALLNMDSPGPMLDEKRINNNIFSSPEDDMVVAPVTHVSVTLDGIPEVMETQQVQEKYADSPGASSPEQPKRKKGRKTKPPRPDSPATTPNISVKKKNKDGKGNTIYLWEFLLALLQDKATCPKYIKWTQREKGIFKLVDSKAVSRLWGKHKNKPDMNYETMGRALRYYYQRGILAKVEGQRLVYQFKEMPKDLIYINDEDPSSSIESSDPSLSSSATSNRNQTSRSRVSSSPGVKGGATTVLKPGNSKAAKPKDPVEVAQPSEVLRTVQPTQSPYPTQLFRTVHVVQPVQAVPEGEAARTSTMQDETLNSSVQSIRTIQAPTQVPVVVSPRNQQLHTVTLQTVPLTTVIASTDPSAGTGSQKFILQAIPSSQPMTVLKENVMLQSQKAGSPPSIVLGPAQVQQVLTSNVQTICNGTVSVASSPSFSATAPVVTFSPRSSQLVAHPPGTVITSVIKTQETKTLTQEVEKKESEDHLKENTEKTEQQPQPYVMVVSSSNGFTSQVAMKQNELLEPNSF
Sequence of ETV5 (P41161 whole entry): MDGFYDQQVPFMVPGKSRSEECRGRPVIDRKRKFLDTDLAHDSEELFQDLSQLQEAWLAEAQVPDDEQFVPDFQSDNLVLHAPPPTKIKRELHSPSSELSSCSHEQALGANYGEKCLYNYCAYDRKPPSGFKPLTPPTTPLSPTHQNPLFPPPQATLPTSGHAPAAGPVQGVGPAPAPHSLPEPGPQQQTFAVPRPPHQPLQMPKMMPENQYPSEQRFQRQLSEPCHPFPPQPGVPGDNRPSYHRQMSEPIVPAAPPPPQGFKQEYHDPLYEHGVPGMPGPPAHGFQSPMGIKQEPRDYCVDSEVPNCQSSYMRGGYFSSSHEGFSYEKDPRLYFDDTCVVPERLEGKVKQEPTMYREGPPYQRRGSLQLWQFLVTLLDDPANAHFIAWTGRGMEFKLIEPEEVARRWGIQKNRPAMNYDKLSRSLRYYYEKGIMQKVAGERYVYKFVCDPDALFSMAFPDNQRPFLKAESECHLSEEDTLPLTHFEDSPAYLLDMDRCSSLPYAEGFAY

For the sequence AAGCTG, the binding signal with FLI1 is 1.21 fold enrichment (6-mer frequency, TF over GST control); in the test with ELK1, 1.24 fold enrichment (6-mer frequency, TF over GST control); with GABPA it was 1.16 fold enrichment (6-mer frequency, TF over GST control); in the test with ERG, 1.13 fold enrichment (6-mer frequency, TF over GST control); in the test with ELF1, 1.16 fold enrichment (6-mer frequency, TF over GST control); with EHF, 1.08 fold enrichment (6-mer frequency, TF over GST control). Also, the binding signal with SPI1 was 1.03 fold enrichment (6-mer frequency, TF over GST control); in the test with SPIB, 1.14 fold enrichment (6-mer frequency, TF over GST control); with ELK3, 1.08 fold enrichment (6-mer frequency, TF over GST control); with FEV it was 1.14 fold enrichment (6-mer frequency, TF over GST control); in the test with ETV5 it was 1.08 fold enrichment (6-mer frequency, TF over GST control); in the test with HSF1, 1.25 fold enrichment (6-mer frequency, TF over GST control). The binding signal was 1.08 fold enrichment (6-mer frequency, TF over GST control) with SPIC; 1.08 fold enrichment (6-mer frequency, TF over GST control) with ELF4; 1.19 fold enrichment (6-mer frequency, TF over GST control) with ELK4; 1.17 fold enrichment (6-mer frequency, TF over GST control) in the test with ETV2; 1.28 fold enrichment (6-mer frequency, TF over GST control) with ELF3; 1.59 fold enrichment (6-mer frequency, TF over GST control) in the test with CRX. Besides, the binding signal with ETV1 is 1.12 fold enrichment (6-mer frequency, TF over GST control).
